{
  "source": "PubChem BioAssay AID1558",
  "about": "(National Center for Advancing Translational Sciences (NCATS), 2009)",
  "note": "Several values for one entry are separate records, joined by “and”; a condition that tells them apart may be missing. Identical values can stand only once. Records with an inconclusive call do not appear. Where a call stands in place of a potency, no number is given. Activity calls are given as the source filed them. The call rests on the fitted dose curve; in most records, active means well fitted inhibition curve with a large enough effect; inconclusive means small, poorly fitted or top-dose-only effect; inactive means flat fitted curve, though single readings scatter.",
  "data": [
    {"molecular_target": "Microtubule-associated protein tau (Homo sapiens) (UniProt P10636)", "sequence (P10636 561-689 P618L limits assumed)": "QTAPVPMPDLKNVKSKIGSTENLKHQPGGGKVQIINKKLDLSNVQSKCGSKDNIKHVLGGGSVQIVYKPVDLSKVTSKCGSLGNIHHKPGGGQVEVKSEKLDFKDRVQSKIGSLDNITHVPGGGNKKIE", "experiment": "Confirmation Concentration-Response Assay for Inhibitors of Tau Fibril Formation, Thioflavin T Binding", "conditions": "recombinant tau K18 P301L (four-repeat tau fragment) heparin fibrillization, ThT fluorescence; series mostly up to 100 µM", "procedure,_shortened": "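ThT fluorescence (450/510 nm), read 1 hr after adding 30 uM final dye, reported fibril formation in concentration-response format. Before that, 15 uM K18 P301L tau with 0.24 uM Alexa 594-labeled tracer aggregated 6 hr at 37 C with 20 uM heparin and compound, pH 7 acetate buffer.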", "values": [
      {"smiles": "Cn1ncc(Cl)c1C(=O)Nc1cccc(Cl)c1", "Potency": "44.7 µM (active)"},
      {"smiles": "Nc1nc2cc(S(=O)(=O)NC3=NCCCCC3)ccc2s1", "Potency": "20 µM (active)"},
      {"smiles": "Cc1[nH]c(=O)c(C#N)cc1-c1ccncc1", "Potency": "inactive"},
      {"smiles": "CCOC(=O)c1nn(-c2ccc(OC)cc2)c(=O)c2c(N)scc12", "Potency": "631 nM (active) and 3.16 µM (active)"},
      {"smiles": "COc1c(Cl)cccc1NC(=O)c1c(NC(=O)Cc2ccccc2)sc2c1CCCC2", "Potency": "inactive"},
      {"smiles": "O=C(Nc1nnc(S(=O)(=O)Nc2ccccc2)s1)C1CCCCC1", "Potency": "inactive"},
      {"smiles": "CCOC(=O)c1nn(-c2ccc(Cl)cc2)c(=O)c2c(N)scc12", "Potency": "2.24 µM (active)"},
      {"smiles": "O=C(NCCCO)Nc1ccc2nc(-c3ccco3)c(-c3ccco3)nc2c1", "Potency": "3.16 µM (active)"},
      {"smiles": "O=C(O)CSc1cc(NS(=O)(=O)c2cccc([N+](=O)[O-])c2)c2ccccc2c1O", "Potency": "2 µM (active)"},
      {"smiles": "Nc1cc(-c2ccncc2)c[nH]c1=O", "Potency": "10 µM (active)"},
      {"smiles": "COc1ccc(OC)c(NC(=O)c2c(NCc3cccs3)sc3c2CCCC3)c1", "Potency": "inactive"},
      {"smiles": "O=C(Nc1ccccc1)Nc1ccccc1", "Potency": "inactive"},
      {"smiles": "COc1ccc(CNC(=O)Cn2nc(C)n3cccc3c2=O)cc1", "Potency": "inactive"},
      {"smiles": "CCn1c(CSc2nccn2C)nc2cc(C(=O)O)ccc21", "Potency": "39.8 µM (active)"},
      {"smiles": "CC(=O)Nc1nc(C)c(-c2csc(Nc3cccc([N+](=O)[O-])c3)n2)s1", "Potency": "3.55 µM (active)"},
      {"smiles": "Cc1nc2ccccc2oc1=O", "Potency": "inactive"},
      {"smiles": "NC[C@H](O)c1ccc(O)c(O)c1", "Potency": "5.62 µM (active)"},
      {"smiles": "Cc1ccc(N2C(=O)SC(Cc3ccccc3)C2=O)cc1", "note": "(stereo not drawn)", "Potency": "inactive"},
      {"smiles": "CCn1nccc1C(=O)Nc1cc(Cl)cc(Cl)c1", "Potency": "inactive"},
      {"smiles": "COc1ccc2[nH]c(=O)c(CNc3ccccc3OC)cc2c1", "Potency": "25.1 µM (active)"},
      {"smiles": "Cc1ccc(N(C)S(=O)(=O)c2nnc(NC(=O)C3CCCCC3)s2)cc1", "Potency": "inactive"},
      {"smiles": "CC(C)c1ccc(NS(=O)(=O)c2ccc3[nH]cc(C(=O)NCCc4ccccc4)c(=O)c3c2)cc1", "Potency": "inactive"},
      {"smiles": "COC(=O)c1c(NC(=O)CCCOc2cccc(C)c2)sc2c1C(C(=O)OC)CC2", "note": "(stereo not drawn)", "Potency": "1.78 µM (active)"},
      {"smiles": "Cc1ccc(NC(=O)N2CCN(c3ccccn3)CC2)cc1", "Potency": "inactive"},
      {"smiles": "COc1cc(/C=N/N=C2/NC(=O)C(CC(=O)O)S2)ccc1OCc1ccc(Cl)cc1", "note": "(stereo not drawn)", "Potency": "inactive"},
      {"smiles": "CCOC(=O)c1nn(-c2ccccc2)c(=O)c2c(NC(=O)c3ccccc3)scc12", "Potency": "inactive"},
      {"smiles": "Cc1ccc(NCc2cc3cc4c(cc3n(CC(=O)Nc3ccc(C)cc3)c2=O)OCCO4)cc1", "Potency": "inactive"},
      {"smiles": "Cc1ccc(C(=O)Nc2nc(=O)n(C(=O)CC(C)C)s2)cc1", "Potency": "inactive"}
    ]}
  ]
}
